Reference: ChEMBL document CHEMBL4513216, “Probing the Open Global Health Chemical Diversity Library for Multistage-Active Starting Points for Next-Generation Antimalarials” (ACS Infect Dis, 2020)
Hit rate of the full screen: of about 68,000 compounds, about 2,700 (4%) showed an effect of 50% or more. What follows is part of a selection rich in strong results, with near analogues and random picks from the rest.

Each compound was assayed on Plasmodium berghei (assay: Screen against P. berghei liver stage (PbLuc), transformed with Luciferase, at 2uM). Settings: tested at 2 uM.
Assay type: functional, HepG2

| Compound | INHIBITION |
| --- | --- |
| CN1CCN(Cc2ccccc2Oc2ccc(C(N)=O)cn2)CC1 | 8.73% |
| Cc1cncc(C(=O)N2Cc3ccccc3C3(CCN(C)CC3)C2)c1 | 5.28% |
| COCC(=O)N1C[C@H]2CN(Cc3csc(C)n3)C(=O)[C@H]2C1 | -6.13% |
| CC(=O)N1CCC(C(=O)NCCN2CCCCC2)CC1 | 18.97% |
| Cc1nc(CN(C)C2CCCN(c3cccnn3)C2)oc1C (centres undefined) | -6.71% |
| CN(C)Cc1ccnc(C2CCCN2Cc2ccc(F)cn2)n1 (centres undefined) | 18.38% |
| Cc1ccc(-c2ccc(Cl)nn2)cc1S(=O)(=O)N1CCOCC1 | 4.88% |
| O=S(=O)(NCCCn1cncn1)c1ccc2c(c1)CCCC2 | -5.74% |
| Cc1cc(Br)cnc1NCCN1CCC(N(C)C)CC1 | 64.9% |
| c1cnc(NCc2cncc3c2CCN(Cc2ccsc2)C3)nc1 | 46.11% |
| CC(C)(C)c1nnc(NCC(=O)N2CCc3sccc3C2)s1 | 33.83% |
| Cc1ccccc1[C@@H]1CN(CCCS(=O)(=O)N(C)C)C[C@H]1C(=O)O | 52.3% |
| CN(C)C[C@@H]1CN(C(=O)c2cc(F)ccc2F)C[C@@H]1CO | -0.3% |
| CCN1CCN(C(=O)NC(C)c2noc(-c3ccccc3)n2)CC1 (centres undefined) | 88.75% |
| CNC(=O)[C@@H](c1ccccc1OC)N1CCC[C@H]1C(=O)N1CCC1 | -20.89% |
| CC(C)NC(=O)Nc1ccc(CNCc2cccc(C#N)c2)cc1 | -68.26% |
| O=C(C1CCOCC1)N1C[C@H](OCc2cccnc2)[C@H]2COC[C@H]21 | 26.19% |
| C=c1ccoc1=C1NN=C(CNC2CCCN(c3cccnn3)C2)O1 (centres undefined) | 7.01% |
| CN1C(=O)[C@@H]2CC[C@H]1CN(c1ncnc3ccsc13)C2 | 14.82% |
| Cc1nc2n(n1)CC(NCC(=O)NCC1(c3ccccc3)CC1)CC2 (centres undefined) | 58.69% |
| CCc1cnc(C)nc1NCC(O)CN1CCCCCC1 (centres undefined) | 80.68% |
| COc1ccc([C@@H]2CN(C(=O)CS(C)(=O)=O)C[C@H]2NC(C)=O)cc1 | 1.85% |
| O=C(CN1CCCC1)N1CCCC(c2cc(=O)n3c(n2)CCCCC3)C1 (centres undefined) | 18.22% |
| COc1ccc(Cl)cc1S(=O)(=O)N(C)CC(=O)Nc1cccnc1 | -66.51% |
| CN(CCOCC1CC1)C(=O)Nc1ccc([S+](C)[O-])cc1 (centres undefined) | -88.39% |
| Cc1nccn1C1CCCN(C(=O)c2ccc(N(C)C)nc2)C1 (centres undefined) | 55.7% |

| Compound | INHIBITION |
| --- | --- |
| CC(=O)N1N=C(c2ccccc2)OC1C(=O)NCCc1ccc(C)cc1 (centres undefined) | 34.18% |
| COc1cc(C(C)NCc2ncccc2C)ccc1SC(F)F (centres undefined) | -48.24% |
| CC(=O)N[C@H]1CCO[C@@H](c2cccc(NC(=O)c3ccc(=O)[nH]n3)c2)C1 | -3.15% |
| CSCCC(=O)N1CCC(CCC(=O)NCC2CCCO2)CC1 (centres undefined) | 20.71% |
| Cc1ccc2[nH]c([C@H]3CCN(CC4CCCCC4)C3)nc2c1 | 63.89% |
| Cc1cc(C)cc(NC(=O)c2cnc(N3CCN(C)CC3)nc2C)c1 | 19.84% |
| O=C(NCc1cc[nH]n1)N1CCCCC(N2CCCC2)C1 (centres undefined) | 8.37% |
| CCNC(=O)C1CCN(c2nc(-c3ccco3)nc3c2CCNCC3)C1 (centres undefined) | 40.47% |
| O=C(NCCSc1ccccc1F)NCc1cccnc1 | 68.04% |
| COC(=O)N1CCc2ccc(NC(=O)c3cn(C)nn3)cc2C1 | 41.44% |
| CN(C)c1ncc(-c2ccncc2)c(CCNC(=O)C2CC2)n1 | -33.32% |
| CSCc1nc(CCNC(=O)C(N)c2c(C)n[nH]c2C)cs1 (centres undefined) | -4.29% |
| CCC(NC(=O)c1nn(C)cc1C(=O)O)c1ccccc1 (centres undefined) | 49.95% |
| Cc1ccnc(NC(=O)c2[nH]nc(C(C)C)c2Br)c1 | 49.43% |
| COCC(=O)N1CCC(c2cc(-c3ccc(OC)cc3)n[nH]2)C1 (centres undefined) | -0.64% |
| COc1c(CNC2CCN(c3ncccn3)CC2)c(C(C)C)nn1C | -79.53% |
| Cc1ccc(Cl)cc1N1CCC(CNC(=O)CC(F)(F)F)C1 (centres undefined) | 42.92% |
| Cc1noc(C)c1C(=O)NCCN1CCOCC1 | 63.46% |
| Cc1noc(C(C)C)c1C(=O)NCCCN1CCNCC1 | 43.16% |
| Cc1nc(C)c(CC(=O)N2C[C@@H](C(=O)O)[C@H](c3ccccc3C)C2)s1 | -57.67% |
| O[C@@H]1CCN(CC2CC2)[C@H]1Cc1ccccc1 | -17.26% |
| COc1cccc(S(=O)(=O)N2CCCCC2CCN2CCCC2=O)c1 (centres undefined) | 25.51% |
| CC(C)CCN(C(=O)c1cc2c([nH]c1=O)CCCC2=O)C1CC1 | 0.12% |
| Cc1n[nH]cc1CNC1CCN(c2ccc(F)cc2)CC1 | -13.72% |
| O=c1[nH]c2cn(-c3cccc(Cl)c3)c(=O)n2n1Cc1cccc(F)c1 | 42.62% |
| CC(C)S(=O)(=O)N1CCN(C(=O)c2cnn(C)c2Cl)CC1 | 12.98% |

| Compound | INHIBITION |
| --- | --- |
| COCC1N(C(=O)c2ccco2)C2CCC1(O)CC2 (centres undefined) | 3.88% |
| COC(=O)[C@H](C)NC(=O)c1cc(-c2cccc(Cl)c2)no1 | 11.28% |
| Cc1nnsc1C(=O)NCc1nn(C)c2c1COCC2 | -1.74% |
| COc1ccc(C2CC(=O)NCc3nc4ccccn4c32)cn1 (centres undefined) | 54.3% |
| Cc1cc(CNCCNS(C)(=O)=O)sc1Br | 20.76% |
| Cc1ccccc1CC(=O)N[C@@H]1CCC[C@@H](N2CCNC(=O)C2)[C@@H]1O | 29.06% |
| CN(C(=O)Nc1nncs1)C1CCN(c2ccccc2Cl)C1=O (centres undefined) | 2.06% |
| CC(C)C(=O)N1CCC12CCCN(C(=O)c1ccnnc1)C2 (centres undefined) | -40.36% |
| CCS(=O)(=O)N1CCc2ccc(NC(=O)Nc3cccc(C)c3)cc21 | 80.54% |
| O=C(C1CCC1)N1CCC2(CCCN2CC2CC2)CC1 | 55.66% |
| CCOC(=O)CCCNC(=O)CN1CCN(c2ncccn2)CC1 | 6.56% |
| CO[C@H]1CCN(C(=O)c2cc(C)on2)[C@H]1Cc1ccncc1 | -11.88% |
| CCn1cc(-n2cc3nc(N4CCOCC4)[nH]cc-3c2=O)cn1 | 37.89% |
| Cc1nccn1CCCn1cncc1-c1ccc2c(c1)CCC(C)N2C (centres undefined) | 12.29% |
| c1ncn(Cc2nnc(C3CCN(CC4CC4)CC3)n2C2CC2)n1 | 30.96% |
| CC(C)C(NC(=O)NCc1cccnc1N(C)C)c1cccs1 (centres undefined) | -16.65% |
| O=C(N[C@H]1CN(Cc2ccsc2)[C@@H]2CCCO[C@H]12)C1CC1 | -1.33% |
| CC(Cn1cccn1)NC(=O)NCCc1cccnc1 (centres undefined) | 10.53% |
| CC(C)c1nnc2n1CCN(C(=O)c1cc3cc(F)ccc3[nH]1)C2 | 31.57% |
| COCC1CN(CC2CC2)Cc2nn(CC3CC3)cc21 (centres undefined) | 11.34% |
| CCOCC(O)CN1CCN(C(=O)c2ccccc2Cl)CC1 (centres undefined) | -45.23% |
| CCCc1nc(C[S+]([O-])Cc2cn3cccc(C)c3n2)no1 (centres undefined) | 16.37% |
| CC(C)(NCC(=O)NCC1CC1)c1ccc2c(c1)OCCO2 | -51.94% |
| CCS(=O)(=O)c1ccc2oc([C@H]3CCN(Cc4ccncc4)C3)nc2c1 | 61.7% |
| CCN1CCC(CNCc2c[nH]nc2C(C)(C)C)C1 (centres undefined) | 37.68% |
| O=C(CCn1ncc2c(Cl)cccc21)NCC1CC1 | 20.8% |

| Compound | INHIBITION |
| --- | --- |
| CO[C@H]1CCN(S(=O)(=O)c2cn(C)cn2)[C@H]1Cc1ccccc1 | 74.27% |
| C[C@H](O)CNc1cc(-c2ccncc2)ncn1 | -29.38% |
| Cc1ccc(CN2CCS(=O)(=O)C(C)(C)C2)cc1C | -38.39% |
| Cn1c(CN2CCCCC2)nnc1C1CCN(c2nccc(N)n2)CC1 | 21.2% |
| N#Cc1nc(COc2ccc3c(c2)OCO3)oc1N1CCCCCC1 | 18.85% |
| O=C(CS(=O)(=O)Cc1cc(Cl)c2c(c1)OCCCO2)NCC1CC1 | 2.77% |
| CCCC1(CO)CCCN(C(=O)CNC(N)=O)C1 (centres undefined) | 3.49% |
| COc1ccc(C(=O)N2CCCC(n3nc(C)nc3C)C2)c(OC)c1 (centres undefined) | -42.39% |
| CCC1=N[C@@]2(CC[C@@H]3CN(CC4CC4)C[C@@H]32)C(=O)N1 | -26.61% |
| CCOc1cc(F)ccc1NC(=O)NCC(c1cnn(C)c1)N(C)C (centres undefined) | -24.88% |
| CS(=O)(=O)c1ccc(O[C@H]2COCCN(Cc3ccncc3)C2)cc1 | 50.91% |
| C=c1ccoc1=C1NN=C(CNCC2CCCN2c2cccnn2)O1 (centres undefined) | -10.6% |
| c1cncc(-c2noc(C3CN(Cc4cccs4)C3)n2)c1 | 51.71% |
| O=C(CC1CC1)N1CCO[C@H]2[C@H](OCCCn3cccn3)CC[C@@H]21 | 37.74% |
| CCOCCCC(=O)Nc1ccc(OCc2noc(C3CC3)n2)cc1 | 18.09% |
| O=C(Nc1cccc(CNCc2ccsc2)c1)C1CC1 | 30.92% |
| CCCNc1ncc(CN2CCN(C)C(=O)C2C)cn1 (centres undefined) | -29.46% |
| CN(C)Cc1nnc(C2CCCN(c3ncccc3F)C2)n1C (centres undefined) | 6.39% |
| CCc1cnc(CN(C(C)=O)C2CCN(CCc3cccs3)C2)o1 (centres undefined) | -9.66% |
| O=S(=O)(c1ccccc1)N1CCC2(CCCN2Cc2cccc(Cl)c2)C1 (centres undefined) | 35.26% |
| Cc1cc(C)n(CC(C)NC(=O)C2(c3ccccc3F)CC2)n1 (centres undefined) | -45.89% |
| Cc1ccc2nc(CN(C)Cc3n[nH]c4c3CCCCC4)[nH]c2c1C | -17.01% |
| O=C(Nc1cc[nH]n1)c1ccc(COCC(F)(F)F)cc1 | -20.91% |
| O=C(Cn1cnc(NC(=O)CC2CCCC2)n1)NCc1ccccc1 | 67.59% |
| Cc1nc(CO[C@@H]2CN(Cc3cccs3)[C@@H]3COC[C@@H]32)cs1 | 26.01% |
| CC(C)c1noc(CNc2ccc(OC(F)F)cc2OC(F)F)n1 | -70.61% |
